This note sets out measurements from PubChem BioAssay (NCI).

The panel holds about 83,000 compounds, 20% with a hit somewhere; the sample as a whole holds those more often.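 Cells were grown in 96-well plates and exposed to the test compound at a single concentration for 48 hours; results are reported as percent growth, with values below 10 considered active.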 Values without a mark were called inactive. Active and inactive are the calls of the source.

This test has as its system MDA-MB-468 breast. The experiment in a line: NCI-60 one-dose screen, 48 h (100 = growth as untreated, 0 = no growth, -100 = all killed). The note with it: 10 µM unless noted.
For the molecule `CCOC(=O)c1c(Nc2ccccc2)nn2c(-c3cccs3)ccnc12`, the growth was 73.3%.

As for `COc1cc(C2C3=C(COC3=O)N(CCO)c3cc4c(cc32)OCCO4)cc(OC)c1O` (stereo not drawn), the growth is -24.4% (active).

For `COc1ccc(-c2nc(SCC(C)C)nc(N/N=C\c3ccc(F)cc3)c2C#N)cc1`, the growth was 102%.

Take `Cc1ccc(C(=O)NN2C(=O)CSC2c2ccc(Cl)cc2)cn1` (stereo not drawn): the growth was 110%.

For the molecule `O=C1C2CC=CCC2C(=O)N1CNc1ccc(Cl)cc1` (stereo not drawn), the growth is 91%.

Turning to `COc1cc(C(=O)/C=C/c2c(-c3cccs3)nc3sc(C)cn23)cc(OC)c1OC`, the growth was -4.34% (active).

Take `CN(C)c1ccc(C(=C2C=CC(=[N+](C)C)C=C2)c2ccc(N(C)C)cc2)cc1`: the growth is -82.4% (active).

Consider `Cn1ccc2c3c(ccc21)CC3=O`, for which the growth was 106%.

Regarding `C[C@H]1[C@H]2[C@H]3CC[C@@H]4[C@@]5(C)CC[C@H](O)C(C)(C)[C@@H]5CC[C@@]4(C)[C@]3(C)CC[C@]23CO[C@]1(C)[C@@H](C(=O)/C=C\c1cccnc1)C3`, the growth is 20.5%.

In the case of `Cn1cc(C=O)c2ccccc21`, the growth is 100%.

As to `C=CCn1c(C)nc2cc(Nc3nc(N4CCCC4)nc4nc[nH]c34)ccc21`, the growth is 51.1%.

`NS(=O)(=O)c1ccc(Nc2nc(SCC(=O)c3ccc(Cl)cc3)nc3c2CCCC3)cc1`: the growth is 57.9%.

For the molecule `Cc1nc2cc(Nc3nc(NCCN)nc(Nc4ccc(F)cc4)n3)ccc2n1Cc1ccccc1`, the growth was 73.2%.

Regarding `CN1CCc2cccc3c2C1Cc1ccc(O)c(O)c1-3` (stereo not drawn), the growth was 0.652% (active).

As for `S=C(SSC(=S)N1CCOCC1)N1CCOCC1`, the growth is 106%.

In the case of `CC(=O)Nc1cccc(-c2ccc3c(c2)NC(=O)/C3=C\c2ccc[nH]2)c1`, the growth is 21.1%.

`NC(=O)OCCO`: the growth was 113%.

For the molecule `O=C1OCC2=C1C(c1cccc(Cl)c1)c1cc3c(cc1N2CCO)OCO3` (stereo not drawn), the growth was -10.2% (active).

Turning to `Oc1ccc(C2c3ccccc3Oc3ccccc32)c2cccnc12`, the growth is 9.14% (active).

In the case of `O=C1NCC(c2cc3ccccc3[nH]c2=O)Nc2ccccc21` (stereo not drawn), the growth is 97.5%.

As to `C=CCn1c(SCC(=O)Nc2ccc(C(=O)/C=C/c3ccc(Cl)cc3)cc2)nnc1-c1ccc(Cl)c(Cl)c1`, the growth is 81.5%.

On to `O=c1oc2ccc(F)cc2c(=O)n1-c1ccc(Cl)cc1F`, for which the growth is -1.59% (active).

With `Oc1cccc2c1NCCC2`, the growth was -8.83% (active).

Take `C[n+]1ccccc1C[n+]1ccccc1`: the growth is 117%.

Regarding `Cc1nc2ncccc2nc1Nc1ccc(S(=O)(=O)Nc2ccccn2)cc1`, the growth is 109%.

On to `c1cnc2nc3c(cc2c1)oc1ccccc13`, for which the growth was 81%.

For the molecule `C#C[C@]1(O)CC[C@H]2[C@@H]3CC=C4c5sc(Nc6cccc(Cl)n6)nc5CC[C@]4(C)[C@H]3CC[C@@]21C`, the growth was 23.3%.

Turning to `CN(Cc1ccccc1)c1nc(Cl)c(C2CC(c3ccc4c(c3)OCO4)=NN2c2cc(Cl)cc(Cl)c2)s1` (stereo not drawn), the growth was 103%.
